Data taken from ChEMBL document CHEMBL4513216, “Probing the Open Global Health Chemical Diversity Library for Multistage-Active Starting Points for Next-Generation Antimalarials” (ACS Infect Dis, 2020).
Out of some 69,000 compounds screened, about 8,600 (12%) showed an effect of 50% or more. The sample as a whole holds a higher share of strong results than the screen did.

System: Plasmodium berghei
Assay: Screen against P. berghei liver stage (PbLuc), transformed with Luciferase, at 10uM
Type: functional, HepG2
Conditions: tested at 10 uM

Row | Compound | INHIBITION [%]
1 | Cn1ccnc1CN1CCC2(COCCN(S(=O)(=O)C3CC3)C2)C1 (stereo unspecified) | 64.3
2 | N#Cc1ccsc1N1CCC(Sc2ncc[nH]2)C1=O (stereo unspecified) | 27.6
3 | CN(C)c1nc2c(c(N3CCCC3)n1)CCN(C(=O)c1ccc[nH]1)CC2 | 34.5
4 | Cc1nc(C)n(C2CCCN(C(=O)Cc3cn4ccccc4n3)C2)n1 (stereo unspecified) | 25.4
5 | CCOC(=O)N1CCN(C(=O)c2sc(-c3ccccc3)nc2C)CC1 | 74.7
6 | COc1ccccc1CNC(=O)CNc1ccccc1C(C)=O | -33.4
7 | CC(C)CC(=O)NCC(O)c1c(F)cccc1F (stereo unspecified) | 21.8
8 | CCOc1ccnc(N2CCN(C(=O)c3ccc(OC)cc3)CC2)n1 | 31.9
9 | CN1CC(C(=O)NCc2ccnc(-n3cccn3)c2)CC1=O (stereo unspecified) | -0.7
10 | CCN(C(=O)c1ccc2nnc(C3CCN(CCOC)C3)n2c1)C(C)C (stereo unspecified) | 34
11 | O=C(Nc1cccnc1)[C@H]1C[C@H]2OCC[C@H]2N(C(=O)c2ccsc2)C1 | 3.41
12 | CCN(CC)Cc1nc(Cc2cccc(C(F)(F)F)c2)no1 | 26.7
13 | COc1ccccc1OCCCc1cc(C)nc(N)n1 | -16.7
14 | Cc1cc(CN2CC[C@H]3C[C@@H](C)O[C@@H]3C2)no1 | 50.9
15 | CCOC(C)c1nccn1Cc1cc(C)on1 (stereo unspecified) | 26.4
16 | CCC(CO)N(Cc1ccsc1)Cc1c(C)nn(C)c1Cl (stereo unspecified) | 27.7
17 | CC(Oc1ccc(F)cc1F)C(=O)N1CCC2(CCCO2)CC1 (stereo unspecified) | 14.9
18 | CC(C)N1CCC(C(=O)N(C)CC(=O)c2ccc(O)cc2)CC1 | 23.6
19 | CC(CCc1ccccc1F)C(=O)NS(=O)(=O)CC1CC1 (stereo unspecified) | 10.6
20 | Cn1ccc(C(=O)NC2CCC23CCN(Cc2nccs2)CC3)c1 (stereo unspecified) | 38.2
21 | Cn1ccc(C(=O)N2CCCC(Cc3cccc4cccnc34)C2)n1 (stereo unspecified) | -0.371
22 | COCCCC1(C(=O)O)CCCN(C(=O)c2ccc(C(C)C)[nH]c2=O)C1 (stereo unspecified) | 30.4

Row | Compound | INHIBITION [%]
23 | CCC(O)CNc1ccc(-c2nc(CC(C)C)no2)cn1 (stereo unspecified) | 1.79
24 | CN(C)CCN1C[C@@H]2CN(S(=O)(=O)c3cccs3)C[C@@H]2C1=O | -9.74
25 | CC(C)CN1C[C@@H]2C[C@H](C(=O)Nc3cccnc3)[C@H](C1)O2 | 2.27
26 | O=C(NS(=O)(=O)Cc1ccon1)c1ccsc1 | 73.6
27 | CCc1ncc2c(n1)CN(C(=O)c1c(C)[nH]c(C(C)=O)c1C)C2 | 39.6
28 | Cc1nc(C2CCCN2C(=O)Cn2cncn2)no1 (stereo unspecified) | -14
29 | O=C(c1ccc2[nH]ccc2c1)N1CCCSCC1CN1CCCC1 (stereo unspecified) | 59.8
30 | O=C(NCc1ccon1)c1c(F)cc(Br)cc1F | -7.83
31 | CNC(=O)NC(=O)CCN1CCOC(c2ccc(Br)cc2)C1 (stereo unspecified) | -65.1
32 | COCCOc1ccc(CNCC2CNc3cc(C)nn3C2)cn1 (stereo unspecified) | 25.995
33 | COc1ccccc1C1CNC(=O)c2nc(-c3nccn3C)[nH]c2C1 (stereo unspecified) | 55.7
34 | O=C1CCC2(CCN(Cc3nccs3)CC2)N1Cc1ccccc1 | 11.4
35 | O=C(CCc1nc(C2CC2)no1)c1ccc(F)c(F)c1 | -2.43
36 | c1ccc2c(Cc3nnc([C@H]4CCN(C5CCOCC5)C4)o3)c[nH]c2c1 | 56.1
37 | Cc1noc(C)c1-c1nc(C2CCCN(CCC(N)=O)C2)ccc1CO (stereo unspecified) | -19
38 | CCN(Cc1nonc1C)C(=O)Cn1nc(C(F)(F)F)cc1C1CC1 | 28.89
39 | Cc1cc(C)n(CC2CCCN2C(=O)c2nccc3ccccc23)n1 (stereo unspecified) | -144
40 | COC(C)(CNS(=O)(=O)c1cnn(C)c1)c1ccccc1F (stereo unspecified) | -19.1
41 | CN(C)C(=O)Cc1nc(CN2CCCCC2Cn2cncn2)cs1 (stereo unspecified) | 19.1
42 | O=C([C@H]1CCCN1)N1CC2(CCNCC2)c2cc(Cl)ccc21 | 58.3
43 | COc1ccccc1OCCn1c(C)c(C)oc1=O | 48.2
44 | Cc1nc(CN(C)CC2CCCN2c2cccnn2)nc2ccccc12 (stereo unspecified) | 60.9

Row | Compound | INHIBITION [%]
45 | C[C@H](O)CNc1cc(-c2ccncc2)ncn1 | 54.5
46 | CCNC(=O)c1cnc(Sc2nccn2C)c(Cl)c1 | 62.8
47 | CN(C)c1ccc(C(=O)N2CCCC(n3cncn3)C2)nn1 (stereo unspecified) | 0.411
48 | COCC1c2c(cnn2C)CCN1Cc1cccc(C)c1 (stereo unspecified) | 26.3
49 | CCC(NC(=O)CC1CCN(C(C)C)CC1)c1cn2cccnc2n1 (stereo unspecified) | 51.3
50 | COCC(=O)NC[C@]12COC[C@H]1CN(c1ncc(F)cn1)C2 | -22.1
51 | Cc1ccccc1N1CC(C)N(Cc2ccc(C)c(F)c2F)CC1=O (stereo unspecified) | -8.92
52 | CC(C)c1nccn1C1CCCN(C(=O)CCc2cscn2)C1 (stereo unspecified) | 62.1
53 | Cn1cccc1C(=O)N1CCc2ccc(=O)n(C)c2CC1 | 21.4
54 | O=C(Cc1ccsc1)N1C[C@@H]2OCCN(c3cnccn3)[C@@H]2C1 | 52.3
55 | CCOC(=O)CN(C)Cc1cnc(C)s1 | 8.38
56 | NCc1cnn(-c2ccccc2C(=O)N2CCCC(C(N)=O)C2)c1 (stereo unspecified) | 9.05
57 | Cc1cc(-c2nnn(CCNS(C)(=O)=O)n2)ccc1F | 31.8
58 | Cc1cc(CN2Cc3ccccc3CC2c2nnc(C)o2)on1 (stereo unspecified) | -8.3
59 | CCN(CC)c1ccc(NS(=O)(=O)c2cnn(C)c2)cn1 | 0.139
60 | CC(OCC1CC1)C(=O)N1CCCN(Cc2cnn(C)c2)CC1 (stereo unspecified) | 60.5
61 | COCC1CN(Cc2ccncc2)Cc2nn(C)cc21 (stereo unspecified) | -5.05
62 | CCN(C)S(=O)(=O)NCC1CCN(Cc2ccccc2C)CC1 | 24
63 | COCCCNC(=O)N1CCN(C(=O)c2nsc3ccc(C)cc23)CC1 | 15.1
64 | CC(NC(=O)NCCCn1cncn1)c1ccc(C#N)cc1 (stereo unspecified) | 24.75
65 | CC(=O)N1CCN(C(=O)Nc2ccccc2Cl)[C@H]2CS(=O)(=O)C[C@H]21 | 72
66 | COc1ccc(-c2noc(C(CC(C)C)N3CCCCC3=O)n2)cn1 (stereo unspecified) | 51.7

Row | Compound | INHIBITION [%]
67 | CS(=O)(=O)c1cc(NC(=O)COc2ccccc2F)cc(C(=O)O)c1 | 1.98
68 | CO[C@@H]1CCN(Cc2nccs2)C[C@@H]1Cc1cccc(C)c1 | 54.4
69 | CC(CCNC(=O)NCCc1ccc(S(N)(=O)=O)cc1)c1ccccc1 (stereo unspecified) | 54.8
70 | CNC(=O)[C@@H]1C[C@@H](N)CN1C1CCN(Cc2ccccn2)CC1 | 27.6
71 | O=C1[C@H]2CN(Cc3ccc(F)cc3)C[C@H]2CN1c1ccsc1 | 22.9
72 | COCCCC1CCN([C@@H]2c3ccccc3C3(CCNCC3)[C@H]2O)CC1 | 17.5
73 | COc1cccc(C(C(=O)O)N2CCCN(c3ccnc(C)c3)CC2)c1 (stereo unspecified) | 27.6
74 | Cn1ccnc1C(O)c1ccccc1N1CCN(Cc2cccs2)CC1 (stereo unspecified) | 15.605
75 | CCN(CC)C(=O)CCn1ncc2c(Cl)cccc21 | -4.74
76 | CCCc1n[nH]c(C2CN(C(=O)Cn3ccccc3=O)CCO2)n1 (stereo unspecified) | 48.4
77 | CO[C@@H]1CCN(S(=O)(=O)c2cccnc2)[C@@H]2CN(CC3CC3)C[C@@H]21 | 53.2
78 | CCCN(CC(F)F)C(=O)CCc1c(C)nc2cc(O)nn2c1C | 4.1
79 | CCCSc1ncccc1C(=O)NCc1ccc(S(N)(=O)=O)cc1 | -7.29
80 | Cc1cccc(CNC(=O)N(CCCO)C2CCc3ccccc32)n1 (stereo unspecified) | -14.6
81 | CCn1c(CN(C)Cc2csc(C)n2)nc2cc(F)ccc21 | 45.2
82 | CC(C)c1noc(-c2ccc(NCC3CCCOC3)nc2)n1 (stereo unspecified) | -118
83 | CCCC(=O)N1CCCC(C(=O)c2cnn(-c3ccc(F)cc3)c2N)C1 (stereo unspecified) | 17.35
84 | c1nc(CN2CCCC(Cc3ccc(NC4CCCC4)nn3)C2)c[nH]1 (stereo unspecified) | 13.7
85 | CC(=O)N(Cc1ncc(C)o1)C1CCN(Cc2ccon2)C1 (stereo unspecified) | 3.73
86 | CCC(CNc1ncnc2oc(C)nc12)Cc1ccccc1 (stereo unspecified) | 59.5
87 | Clc1ccc(CN2CCC(C3CCN(Cc4cccnc4)CC3)C2)cc1 (stereo unspecified) | 36.8
88 | COc1cc(C)c(C2CC(=O)NCc3nc4sccn4c32)cc1C (stereo unspecified) | -9.18

Row | Compound | INHIBITION [%]
89 | Cc1nc(C2CCN(C(=O)c3cscn3)CC2)c2sccn12 | 17.4
90 | Cc1cc(O)c(OCC(=O)/N=c2\[nH]c(C)c(C)s2)cn1 | -69.4
91 | Cc1ccc2c(c1)c(C)cc(=O)n2CCC#N | 11.2
92 | CCOc1ccc(C(=O)NCc2ccnc(N3CCN(C)CC3)c2)cn1 | 14
93 | Cc1noc(CN(C)Cc2cnc(N3CCOCC3)nc2)n1 | 20.1
94 | O=C(NCc1ccco1)[C@@]12CCO[C@@H]1CCN(C1CCC1)C2 | 29
95 | COCCn1cncc1CN1CCCC(C(=O)Cc2ccccc2)C1 (stereo unspecified) | 20.5
96 | COc1ccc(Oc2cccnc2)cc1CN1CCCC1 | 49.4
97 | CC(C)Oc1ccc(C(=O)NCc2ccc3c(c2)CCCN3C)cn1 | 29.2
98 | CCCN1CCCCC1C(=O)Nc1ccc(-c2nnc[nH]2)cc1 (stereo unspecified) | -28.6
99 | CNC(=O)c1ccc(CNC(=O)c2ccc(Cl)cc2F)cc1 | -8.675
100 | O=C(Cn1c(=O)oc2ccccc21)N1Cc2cnn(CCO)c2C1 | 13.7
101 | CCN(CC1CCCCO1)C(=O)CCNC(=O)c1ccccc1F (stereo unspecified) | 28.5
102 | CS(=O)(=O)N1CCC(c2cncc(Cl)n2)CC1 | -1.16
103 | COc1ccc(S(=O)(=O)NCCCc2ccc(N(C)C)cc2)cc1Cl | 41.9
104 | Cc1ncnc2c1CCN(C(=O)N(C)C)CC2 | 80.1
105 | Cc1nn(C)c(N(C)C)c1CNCc1cccnc1 | 40.7
106 | CCN(C(=O)CN1CCCC1Cc1ccccc1)c1ccccc1 (stereo unspecified) | 75.7
